# Measurements published in the supplement of paper PMC9135407.
# Values joined by “and” are separate entries in the source; they are usually repeats but may differ in a detail not shown here. Equal values may be shown once. Where a name gives a salt, the structure may show the parent alone. In all, about 5,800 compounds went through this assay and about 620 (11%) showed activity. What follows is part of a selection rich in actives, with near analogues and random picks from the rest. Unmarked numbers belong to inactive results.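 How the source made its calls: active = score above a cut-off or among the top three wells of a plate; in these data no inactive exceeds 0.85.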
# Tested on: primary human hepatic stellate cells (donor 1)
# Experiment: scaled lipid accumulation score (0 = DMSO-like, 1 = nortriptyline-like); higher = stronger HSC inactivation (lipid re-accumulation), active = hit call of the paper
# Conditions: 48 h
# [1] = library stock concentration: 3.33 mM
# [2] = library stock concentration: 10 mM
# [3] = library stock concentration: 1 mM
# [4] = library stock concentration: 400 uM
# [5] = library stock concentration: 2 mM
smiles,measurement,setting,value
CC(NC(=O)C(O)c1cc(F)cc(F)c1)C(=O)NC1C(=O)N(C)c2ccccc2-c2ccccc21 (configuration not stated),scaled lipid accumulation score,[1],0.011
same,scaled lipid accumulation score,[2],0.133
O=C(Nc1cccc2cccnc12)c1ccc(N2C(=O)C3C4C=CC(C4)C3C2=O)cc1 (stereo not drawn) [IWR-1-endo],scaled lipid accumulation score,[1],≤ 0
same,scaled lipid accumulation score,[2],≤ -0.001
CCCCC/C=C\C/C=C\C/C=C\C/C=C\CCCC(=O)OCc1ccsc1,scaled lipid accumulation score,[3],≤ 0
C[C@]12CC[C@@H]3c4cc(O)c(O)cc4CC[C@H]3[C@@H]1CC[C@@H]2O [2-Hydroxyestradiol],scaled lipid accumulation score,[3],≤ 0
Nc1nccc(-c2ccc3noc(-c4ccc(Cl)cc4)c3c2)n1 [PIM 1 Inhibitor 2],scaled lipid accumulation score,[2],≤ 0
CCNc1nc2c(ncn2[C@H]2C[C@H](O)[C@@H](CO)O2)c(=O)[nH]1 [N2-Ethyl-2'-deoxyguanosine],scaled lipid accumulation score,[2],≤ 0
N.N.N.N.N.N.N.N.N.N.N.N.N.N.O.O.[Cl-].[Cl-].[Cl-].[Cl-].[Cl-].[Cl-].[Ru+4].[Ru+5].[Ru+5] [Ruthenium red],scaled lipid accumulation score,[2],≤ 0
CC(C)=CCC/C(C)=C/CC/C(C)=C/CC/C(C)=C/CC/C(C)=C/CC/C(C)=C/CC1=C(C)C(=O)c2ccccc2C1=O [Vitamin K2],scaled lipid accumulation score,,0.008
Cc1cc2c(s1)Nc1ccccc1N=C2N1CCN(C)CC1,scaled lipid accumulation score,library stock concentration: 9.9 mM,0.228
CN1CCN(C2=Nc3cc(Cl)ccc3Nc3ccccc32)CC1 [Clozapine] [listing 1 of 2 here],scaled lipid accumulation score,[1],0.105
same,scaled lipid accumulation score,library stock concentration: 6.1 mM,0.429 and 0.648
same,scaled lipid accumulation score,[2],0.755 and 0.578
same,scaled lipid accumulation score,library stock concentration: 15.3 mM,0.769
Cc1cc2c(s1)Nc1ccccc1N=C2N1CCN(C)CC1 [Olanzapine],scaled lipid accumulation score,[1],0.171
same,scaled lipid accumulation score,library stock concentration: 6.4 mM,0.341 and ≤ 0
same,scaled lipid accumulation score,[2],0.232
CN1CCN(C2=Nc3cc(Cl)ccc3Nc3ccccc32)CC1 [Clozapine] [listing 2 of 2 here],scaled lipid accumulation score,[2],0.967 (active)
O=C(O)CCC/C=C\C[C@@H]1[C@@H](CC[C@@H](O)CCc2cccc(C(F)(F)F)c2)[C@H](O)C[C@@H]1O,scaled lipid accumulation score,[3],≤ 0
CCCCOc1cc(C(=O)NCCN(CC)CC)c2ccccc2n1.Cl [Dibucaine HCl],scaled lipid accumulation score,[2],0.977 (active)
CCCCOc1cc(C(=O)NCCN(CC)CC)c2ccccc2n1 [Dibucaine],scaled lipid accumulation score,,0.284
CCCCOc1cc(C(=O)NCCN(CC)CC)c2ccccc2n1 [Dibucaine hydrochloride],scaled lipid accumulation score,library stock concentration: 5.3 mM,0.662
same,scaled lipid accumulation score,[2],≤ 0
CCN(CC)CCNC(=O)c1cc(S(C)(=O)=O)ccc1OC [Tiapride hydrochloride],scaled lipid accumulation score,,0.066
same,scaled lipid accumulation score,[2],≤ 0 and ≤ -0.027
CCCCOc1cc(C(=O)NCCN(CC)CC)c2ccccc2n1 [Dibucaine HCl],scaled lipid accumulation score,[1],0.253
CS(=O)(=O)NC(=O)CCC/C=C\C[C@H]1C(=O)C[C@@H](O)[C@@H]1/C=C/[C@@H](O)COc1ccccc1 [Sulprostone],scaled lipid accumulation score,[3],≤ 0
O=C1NC(=O)C(c2cnc3ccccn23)=C1c1cn2c3c(cc(F)cc13)CN(C(=O)N1CCCCC1)CC2 [listing 1 of 2 here],scaled lipid accumulation score,[4],0.836
same,scaled lipid accumulation score,[5],0.699
O=C1NC(=O)C(c2cnc3ccccn23)=C1c1cn2c3c(cc(F)cc13)CN(C(=O)N1CCCCC1)CC2 [listing 2 of 2 here],scaled lipid accumulation score,library stock concentration: 80 uM,0.956 (active)
same,scaled lipid accumulation score,[2],0.857 (active)
CC(=O)N[C@H]1[C@H]([C@H](O)[C@H](O)CO)OC(C(=O)O)=C[C@@H]1NC(=N)N [Zanamivir],scaled lipid accumulation score,[1],≤ 0
same,scaled lipid accumulation score,[2],≤ 0
COc1ccc(C(=O)/C(Br)=C\C(=O)O)cc1 [Bromebric acid],scaled lipid accumulation score,library stock concentration: 7 mM,≤ -0.006
n(c1N)c(N(CC)C(C)C)c(nc1C(=O)\N=C(\N)/N)Cl [5-(N-Ethyl-N-isopropyl)amiloride],scaled lipid accumulation score,[2],1.07 (active)
"c(c1N)(C(=O)\N=C(\N)/N)nc(c(N2CCCCCC2)n1)Cl [5-(N,N-hexamethylene)amiloride]",scaled lipid accumulation score,[2],1.13 (active)
NC(N)=NC(=O)c1nc(Cl)c(N)nc1N,scaled lipid accumulation score,[2],≤ 0
"CN(C)c1nc(N)c(C(=O)NC(=N)N)nc1Cl [5-(N,N-Dimethyl)amiloride hydrochloride]",scaled lipid accumulation score,[2],≤ 0
O=C(O)CCCC=CCC1C(=O)CC(O)C1C=CC(O)CCc1ccccc1 (configuration not stated) [17-phenyl trinor Prostaglandin E2],scaled lipid accumulation score,[3],≤ 0
O=C(O)CCCC=CCC1C(=O)CC(O)C1C=CC(O)CCc1ccccc1 (configuration not stated) [17-Phenyl-trinor-prostaglandin E2],scaled lipid accumulation score,[3],≤ -0.021
O=C(O)c1cc(N(Cc2ccccc2O)Cc2cc(O)ccc2O)ccc1O [Lavendustin A],scaled lipid accumulation score,library stock concentration: 13.1 mM,≤ -0.007
O=C(O)C(Cc1ccccc1[N+](=O)[O-])=NNc1nc(-c2ccc(Cl)c(Cl)c2)cs1,scaled lipid accumulation score,[1],0.038
same,scaled lipid accumulation score,[2],≤ 0
Nc1ccc(S(=O)(=O)O)cc1.Nc1ccc(S(=O)(=O)O)cc1.[Zn] [Sulfanilate zinc],scaled lipid accumulation score,library stock concentration: 4.9 mM,≤ 0
O=C1NC(=O)/C(=C/c2ccc(-c3ccc(F)cc3O)o2)S1 [listing 1 of 2 here],scaled lipid accumulation score,[2],1.66 (active)
O=C1NC(=O)C(=Cc2ccc(-c3ccc(F)cc3)o2)S1 (stereo in doubt),scaled lipid accumulation score,[1],0.028
same,scaled lipid accumulation score,[2],≤ 0
O=C1NC(=O)/C(=C/c2ccc(-c3ccc(F)cc3O)o2)S1 [listing 2 of 2 here],scaled lipid accumulation score,[4],0.064
same,scaled lipid accumulation score,[3],0.034
same,scaled lipid accumulation score,[5],0.304
same,scaled lipid accumulation score,[1],0.132
same,scaled lipid accumulation score,[2],0.526 and 0.759
"CCCCCCCCC=CCC=CCC=CCCCC(=O)O [5(Z),8(Z),11(Z)-Eicosatrienoic Acid]",scaled lipid accumulation score,[3],0.072
OC[C@H]1NC[C@H](O)[C@@H](O)[C@@H]1O [1-Deoxynojirimycin hydrochloride],scaled lipid accumulation score,[2],≤ -0.07
CNC(=O)[C@H]1O[C@@H](n2cnc3c(NCc4cccc(I)c4)nc(Cl)nc32)[C@H](O)[C@@H]1O [Chloro-IB-MECA],scaled lipid accumulation score,[2],≤ -0.07
CNC(=O)[C@H]1O[C@@H](n2cnc3c(NCc4cccc(I)c4)nc(Cl)nc32)[C@H](O)[C@@H]1O,scaled lipid accumulation score,[2],0.019
